# Assay results as given in ChEMBL document CHEMBL1201862, “PubChem BioAssay data set” (2004).
# The whole screen tested about 400,000 compounds, of which about 2,100 (0.53%) were called active. Inconclusive results (about 14%) are left out. No rule for the calls is given here. The list comes from a sample in which actives are over-represented; it also holds similar structures and randomly drawn compounds.
# Biological target: Ataxin-2 (Homo sapiens) (UniProt Q99700)
# Assay: qHTS for Inhibitors of ATXN expression.
# Format: functional
# Ataxin-2 (Homo sapiens), sequence (Q99700 whole entry): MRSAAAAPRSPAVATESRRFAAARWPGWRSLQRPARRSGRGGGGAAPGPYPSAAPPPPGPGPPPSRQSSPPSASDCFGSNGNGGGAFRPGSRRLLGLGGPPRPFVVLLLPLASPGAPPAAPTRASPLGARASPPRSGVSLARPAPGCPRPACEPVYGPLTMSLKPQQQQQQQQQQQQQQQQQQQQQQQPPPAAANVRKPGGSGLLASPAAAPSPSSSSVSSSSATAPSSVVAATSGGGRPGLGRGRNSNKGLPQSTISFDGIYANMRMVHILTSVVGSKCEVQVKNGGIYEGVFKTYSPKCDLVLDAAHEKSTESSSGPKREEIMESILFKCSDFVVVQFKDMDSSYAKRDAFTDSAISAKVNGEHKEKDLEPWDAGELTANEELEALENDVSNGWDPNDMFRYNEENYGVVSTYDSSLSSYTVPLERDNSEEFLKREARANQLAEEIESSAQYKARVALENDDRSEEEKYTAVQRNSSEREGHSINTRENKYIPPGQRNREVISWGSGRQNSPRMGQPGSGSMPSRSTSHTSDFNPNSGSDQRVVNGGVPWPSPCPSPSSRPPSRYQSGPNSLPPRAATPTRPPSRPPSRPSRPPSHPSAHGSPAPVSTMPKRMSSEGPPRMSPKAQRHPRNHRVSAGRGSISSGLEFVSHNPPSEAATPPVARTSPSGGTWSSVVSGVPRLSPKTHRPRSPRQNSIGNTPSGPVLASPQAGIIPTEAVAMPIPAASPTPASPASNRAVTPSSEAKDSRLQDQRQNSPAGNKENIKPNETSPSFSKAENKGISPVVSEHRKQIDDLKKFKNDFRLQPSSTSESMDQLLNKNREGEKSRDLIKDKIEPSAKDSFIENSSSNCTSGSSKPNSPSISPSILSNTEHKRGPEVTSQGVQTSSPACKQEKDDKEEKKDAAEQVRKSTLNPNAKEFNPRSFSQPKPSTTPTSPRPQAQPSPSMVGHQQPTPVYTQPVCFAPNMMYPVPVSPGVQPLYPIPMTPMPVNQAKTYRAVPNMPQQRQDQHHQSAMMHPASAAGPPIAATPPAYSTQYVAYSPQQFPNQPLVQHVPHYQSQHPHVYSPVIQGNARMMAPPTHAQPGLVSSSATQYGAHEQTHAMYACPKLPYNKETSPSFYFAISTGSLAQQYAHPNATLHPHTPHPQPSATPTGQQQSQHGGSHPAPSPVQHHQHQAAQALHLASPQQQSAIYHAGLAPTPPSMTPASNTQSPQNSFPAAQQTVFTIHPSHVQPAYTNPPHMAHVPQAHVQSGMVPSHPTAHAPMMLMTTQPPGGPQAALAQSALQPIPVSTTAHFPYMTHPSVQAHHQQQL
row,Compound,Potency
1,CCSc1ccccc1C(=O)Nc1nc(O)c2ccccc2n1,inactive
2,CCn1cc(C(=O)OC)c(=O)c2cc(S(=O)(=O)N(C)C3CCCCC3)ccc21,inactive
3,CN(NC(=O)COc1ccccc1)C1=NS(=O)(=O)c2ccccc21,inactive
4,CS(=O)(=O)Nc1nc2n(n1)C(c1ccccc1)C=C(c1ccc(Br)cc1)N2 (centres undefined),inactive
5,Cn1ncc(C#N)c1/N=C/N(Cc1ccccc1)Cc1ccccc1,inactive
6,Cc1ccc(CN2C(=O)CC(c3ccc(Cl)cc3)c3c(C)nn(-c4nc(C)cc(C)n4)c32)cc1 (centres undefined),39.8 µM (active)
7,Fc1ccc(-c2ncc3ccccn23)cc1,inactive
8,C=CC[C@@H](CC(=O)N(CCO)Cc1ccccc1)C(=O)N[C@H](COC(=O)[C@@H](CC=C)Cc1ccc(F)cc1)Cc1ccccc1,28.2 µM (active)
9,N#C/C(=C\c1cccnc1)c1nc2ccccc2[nH]1,inactive
10,O=C(CN1C(=O)c2cccc3cccc1c23)Nc1ccccc1,inactive
11,O=S(=O)(CC(CN1CCCCC1)N1CCCCC1)c1ccccc1 (centres undefined),31.6 µM (active)
12,O=[N+]([O-])c1ccc(-c2nc(NCC3CCCO3)c3ccccc3n2)cc1 (centres undefined),inactive
13,CCC(C)Sc1cccc(-c2nc3cnccn3c2NC2CCCCC2)c1 (centres undefined),inactive
14,CCN(C(=O)COC(=O)CCC(=O)c1ccc(Cl)cc1)c1c(N)n(Cc2ccccc2)c(=O)[nH]c1=O,inactive
15,C[C@@H]1C(c2cccc(Cl)c2)=NN(c2ccc(Br)cc2)[C@H]1C(=O)N1CCOC1=O,inactive
16,CC(C)Oc1ccc(C(CCN)C2CCCCC2)cc1 (centres undefined),25.1 µM (active)
17,O=C1c2cccc3cccc(c23)N1Cc1ccc(F)cc1,inactive
18,Cc1ccc(S(=O)(=O)N2CCCN(C(=O)c3ccc(-n4cccn4)cc3)CC2)cc1,inactive
19,Nc1c(S(=O)(=O)c2cccs2)c2nc3ccccc3nc2n1/N=C/c1cccc(O)c1,39.8 µM (active)
20,CC(NC(=O)c1ccc2ccccc2n1)c1ccc(S(N)(=O)=O)cc1 (centres undefined),inactive
21,Cc1cc(-c2ccnc(-n3ncc(C(=O)NCC4COCCO4)c3C3CC3)n2)c(C)s1 (centres undefined),inactive
22,CCOC(=O)CS(=O)(=O)c1nc(-c2ccc(F)cc2)cc(C(F)(F)F)n1,31.6 µM (active)
23,N#C/C(=C(/O)CCCl)c1ccccn1,inactive

row,Compound,Potency
1,Cc1cc(N(C)Cc2ccccc2)nc2cc(O)ccc12,inactive
2,CN(C(=O)CN1C(=O)c2cccc(N)c2C1=O)C1CCCCC1,inactive
3,Clc1ccc2c(NCCNC3CCCCC3)ccnc2c1,15.8 µM (active)
4,COc1ccc(OC)c(/C=N/NC(=O)CNC(=O)c2ccc(S(=O)(=O)N3CCOCC3)cc2)c1,inactive
5,CCOC(=O)c1c(NC(=O)C(C)Sc2cccc[n+]2[O-])sc2c1CCN(Cc1ccccc1)C2 (centres undefined),inactive
6,c1ccc(CCNc2ccnc3cc4ccccc4cc23)cc1,inactive
7,c1ccc(-c2c(-c3ccccc3)n(Cc3ccco3)c3ncnc(NCCCn4ccnc4)c23)cc1,25.1 µM (active)
8,COC(=O)c1ccccc1SCC(=O)Nc1ccc(N2CCOCC2)cc1,inactive
9,CCCCCCc1cc2cc(S(=O)(=O)c3ccc(F)c(Cl)c3)c(=O)oc2cc1O,inactive
10,COC(=O)/C(=C1/Oc2cc(C)oc(=O)c2S1)C(F)(F)F,20 µM (active)
11,CCCOc1ccc(CN(CCC#N)C(=S)NC(=O)c2ccccc2)cc1,39.8 µM (active)
12,COc1ccccc1C(=O)/C=C/c1ccc(N2CCCCC2)c([N+](=O)[O-])c1,39.8 µM (active)
13,COc1ccc(-c2nc3ccc(C)cn3c2CC(C)(C)C)cc1OC,12.6 µM (active)
14,Nc1c(C(=O)NCCN2CCOCC2)c2nc3ccccc3nc2n1CCc1ccccc1,inactive
15,C=CCN1C(=O)/C(=C/N(C)C)S/C1=N\S(=O)(=O)c1cccs1,inactive
16,CC(=O)Nc1ccc2c3c(cccc13)C(=O)N(c1ccccc1)C2=O,inactive
17,Cn1c(/C(C#N)=C(\O)c2ccc(Br)s2)nc2ccccc21,inactive
18,Oc1nc(C(Cl)Cl)nc2sc3c(c12)CCN(Cc1ccccc1)C3,inactive
19,Cn1c(=O)c([N+](=O)[O-])c(Cl)c2ccccc21,29.9 µM (active)
20,C=CCn1c(=O)[nH]c2nc3cc(/N=C/N(C)C)c(C)cc3nc2c1=O,inactive
21,CN(C)c1ccc(-c2cc3ccccc3c(=O)o2)cc1,inactive
22,CCOc1ccccc1N(C(C)=O)S(=O)(=O)c1ccc(Cl)cc1,inactive
23,COCCNC(=S)N/N=C/c1ccc2c(c1)OCCO2,inactive

row,Compound,Potency
1,O=[N+]([O-])c1cccc(S(=O)(=O)NC2CC3CCC2C3)c1 (centres undefined),inactive
2,Cc1ccc(-c2ccc(/C=C3\SC(N4CCOCC4)=NC3=O)o2)cc1,inactive
3,COc1cc(/C=C2\C(=N)N3N=C(CC(=O)N4CCCCC4)SC3=NC2=O)ccc1O,inactive
4,CCCCn1c(NC(=O)c2ccccc2)c(C#N)c2nc3ccccc3nc21,inactive
5,CCOc1ccc(S(=O)(=O)[N-]c2nc3ccccc3nc2-[n+]2ccc(NC(=O)c3cccs3)cc2)cc1,inactive
6,COC(=O)c1ccsc1NC(=O)c1cccc(OC)c1,inactive
7,N#CC(=C(O)COC(=O)CCC1CCCCC1)c1nc2ccccc2[nH]1,39.8 µM (active)
8,O=C(N/N=C\c1c(O)ccc2ccccc12)c1ccc(S(=O)(=O)N2CCCCC2)cc1,inactive
9,CCc1ccc2c(c1)/C(=C/C(=O)c1cccs1)C(=O)N2,20 µM (active)
10,COc1ccc(C(NC(=O)C2CCN(CCOc3ccc(Cl)cc3Cl)CC2)c2ccccc2C)cn1 (centres undefined),31.6 µM (active)
11,CC(C)c1cc(NCc2ccccn2)n2c(nc3ccccc32)c1C#N,inactive
12,CCOC(=O)C1=C(N)Oc2cc(O)ccc2C1c1ccc(F)cc1F (centres undefined),inactive
13,CC(C)C[C@@H](CN1CCC[C@H]1CN1C(=O)C(=O)NC[C@@H]1Cc1ccccc1)N1C[C@H](Cc2ccccc2)N(CC2CCCCCC2)C(=O)C1=O,20 µM (active)
14,O=C(O)c1cccc(-n2cccc2/C=C2/NC(=O)N(c3ccc(Cl)cc3)C2=O)c1,inactive
15,O=C(CSc1nnc(-c2cccc(Br)c2)o1)N1CCNC1=O,inactive
16,N#Cc1c(N)n(-c2cccc(C(=O)O)c2)c2nc3ccccc3nc12,inactive
17,O=C(NC(=S)N1CCN(c2ccc(C(F)(F)F)cc2[N+](=O)[O-])CC1)c1cccs1,39.8 µM (active)
18,CCn1c(=O)cc(SCC(=O)N2CCN(c3cc(C)ccc3C)CC2)c2ccccc21,35.5 µM (active)
19,C/C(=N\NC(=O)c1ccc(CN2CCOCC2)cc1)c1ccc([N+](=O)[O-])cc1,inactive
20,Cc1cc(O)c(C(=O)/C=C/c2c(F)c(F)c(F)c(F)c2F)c(=O)o1,inactive
21,CCN1CCN(Cc2c(O)ccc3c(C)c(-c4ccc(OC)cc4)c(=O)oc23)CC1,inactive
22,COc1ccc(CC(=O)Nc2ccc3nc(Nc4cccc(Cl)c4)cc(C)c3c2)cc1OC,inactive
23,O=C(CSc1nccc(-c2cccs2)n1)Nc1cccc(Cl)c1Cl,inactive
